A selection: hits, their analogues and other compounds. The true share with any hit is near 2.9%.
HEK293 tox: qHTS of GLP-1 Receptor Inverse Agonists: Cytotox Screen; HEK293 cAMP-luciferase reporter cells, luminescence, 24 h; Potency, µM (series often up to 38.3 µM), usual class: inhibitors; 410,000 compounds, 0.13% hits; AID 624418, 2012;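 further: loss of luciferase light is scored as toxicity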
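Luminescence readout: signal drop marks cytotoxicity. Plated cells grew 12 h at 37 °C, 5% CO2, received 23 nL compound for 24 h, then got luciferase reagent, read after 12 min at RT.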
GLP-1R agonist: qHTS of GLP-1 Receptor Agonists; Glucagon-like peptide 1 receptor (Homo sapiens), P43220; HEK293 GLP-1R CRE-luciferase, luminescence, 4-6 h; cells express a hypersensitive GLP-1R form; Potency, µM (doses to about 45.6 µM), usual class: activators; 380,000 compounds, 0.007% hits; AID 624172, 2012
Target sequence (P43220 whole entry, looked up): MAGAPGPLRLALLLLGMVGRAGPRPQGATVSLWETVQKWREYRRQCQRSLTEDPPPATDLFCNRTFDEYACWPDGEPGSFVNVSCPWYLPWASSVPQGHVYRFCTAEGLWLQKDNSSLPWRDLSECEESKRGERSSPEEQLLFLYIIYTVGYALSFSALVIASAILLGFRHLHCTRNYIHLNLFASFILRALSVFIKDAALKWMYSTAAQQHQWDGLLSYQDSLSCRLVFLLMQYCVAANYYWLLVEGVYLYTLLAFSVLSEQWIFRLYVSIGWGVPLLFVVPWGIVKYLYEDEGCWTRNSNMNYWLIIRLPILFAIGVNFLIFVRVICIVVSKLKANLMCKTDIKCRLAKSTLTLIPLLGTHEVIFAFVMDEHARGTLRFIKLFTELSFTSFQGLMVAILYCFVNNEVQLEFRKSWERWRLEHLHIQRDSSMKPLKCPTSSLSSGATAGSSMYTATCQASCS
LDHA inh: qHTS assay for inhibitors of human lactate dehydrogenase | L-lactate dehydrogenase A chain (Homo sapiens), P00338 | purified LDHA, NADH/diaphorase-resazurin fluorescence; stronger effect = lower value | activity change, % (values are at about 110 or 230 µM) | 480,000 compounds, 0.15% hits | AID 1347041, 2019; in the data active means activity change below about -30%; inconclusive means mostly about -25% to -30%
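Remaining NADH was detected by diaphorase (0.133 mg/mL) converting 37 µM resazurin to fluorescent resorufin, read at 0 and 20 minutes. The preceding 5-minute room-temperature reaction used 2 nM LDHA, 0.2 mM sodium pyruvate and 0.06 mM NADH at pH 7.4.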
GLP-1R inv ag: qHTS of GLP-1 Receptor Inverse Agonists (Inhibition Mode) | Potency, µM (top dose mostly 38.3 µM), actives largely listed as inhibitors | AID 624417, 2012 | HEK293 GLP-1R CRE-luciferase, luminescence, 24 h; GLP-1R form is constitutively active | Glucagon-like peptide 1 receptor (Homo sapiens), P43220 | 410,000 compounds, 1.6% hits; further: nearly all actives have a fitted effect of over 55% in size
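Stable HEK293 clone (constitutively active GLP-1R + cAMP-response luciferase); 200 cells/uL plated, 12 h pre-culture, compound 24 hr, 37 deg C/5% CO2; detection reagent 12 min RT; luminescence.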
p53 reactivation: qHTS assay for re-activators of p53 using a Luc reporter; Potency, µM (titrated, usually from 92.2 µM), actives largely listed as activators; AID 504706, 2011; 320,000 compounds, 0.063% hits; H1299 p53-A138V BP100-luciferase reporter, luminescence, 24 h; further: nearly all actives have a fitted effect of over 45% in size
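p53-null H1299 cells stably carrying temperature-sensitive p53-A138V and a BP100-luciferase reporter were pinned with compounds (4-point, 1:5 series) and held 24 hrs at 37 deg C. Luminescence was read 10 min after detection reagent.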
ClpP mod: qHTS Assay for Activators of ClpP; 340,000 compounds, 1.9% hits; purified B. subtilis ClpP, FRET peptide cleavage, 20 min; Potency, µM (series often up to 57.5 µM); ATP-dependent Clp protease proteolytic subunit (Bacillus subtilis (strain 168)), P80244; active means well fitted falling curve with a large enough effect; inconclusive means small, poorly fitted or top-dose-only effect; inactive means no such curve, though single readings can be large or run the other way; further: the source files actives as falling curves though it sought activators and does not explain the sign; nearly all actives have a fitted effect of over 65% in size
Target sequence (P80244 whole entry, looked up): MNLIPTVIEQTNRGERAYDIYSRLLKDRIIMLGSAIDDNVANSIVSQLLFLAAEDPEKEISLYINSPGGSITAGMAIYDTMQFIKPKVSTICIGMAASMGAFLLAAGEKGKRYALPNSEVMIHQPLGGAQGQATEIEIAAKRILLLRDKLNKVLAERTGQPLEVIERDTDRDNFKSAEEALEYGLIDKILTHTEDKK
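Purified B. subtilis ClpP, 10 microg/mL final in Tris/HCl pH8 with KCl, BSA, glycerol and Tween-20, cleaved an Abz/nitrotyrosine-quenched decapeptide. Fluorescence (ex 320, em 430) was read at 0 and 20 min at room temperature. Delta was normalized to 5.8 microM ADEP and DMSO/no-enzyme controls.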
Each line names hits and unclear results; the compound was inactive in the other large screens. Unless noted, the call rests on the fitted dose curve; in most records, active means well fitted curve in the direction sought with a large enough effect; inconclusive means small, poorly fitted or top-dose-only effect, or another doubt; inactive means no such curve, though single readings can be large; an effect the other way counts as inactive or inconclusive.

CC(=O)N[C@@H](Cc1c[nH]c2ccccc12)C(=O)OCC(=O)Nc1ccc2c(c1)OCO2	none (no result: p53 reactivation, ClpP mod)
Cc1ccc(-c2nc3ccccc3n2C)o1	ClpP mod 15.8µM
O=C(Cn1c(-c2ccco2)nc2ccccc21)N1CCCCC1	ClpP mod 15.8µM
CC(=O)O[C@H](C)OC(=O)[C@@H](C)c1ccc(-c2ccccc2)c(F)c1	none (no result: HEK293 tox, LDHA inh, GLP-1R inv ag, p53 reactivation, ClpP mod)
COc1ccc(C(CNC(=O)c2ccc(OCc3ccccc3)cc2)N2CCOCC2)cc1 (centres undefined)	GLP-1R inv ag inconclusive
CCc1nc(SCC(=O)NCc2ccco2)c2c(=O)n(C)c(=O)n(C)c2n1	none
O=C(NCc1ccccc1)C(c1ccccc1)N(Cc1ccc2c(c1)OCO2)C(=O)Cc1cccs1 (centres undefined)	GLP-1R inv ag 7.94µM
CC(C)N(C)S(=O)(=O)N(C)CC1COc2ccccc2O1 (centres undefined)	LDHA inh -32 (no result: HEK293 tox, GLP-1R agonist, GLP-1R inv ag, p53 reactivation, ClpP mod)
CC(C)CCN1CCNC(=O)C1CC(=O)N(C)CCCN1CCOCC1 (centres undefined)	ClpP mod 32µM
COc1ccccc1-c1nnc(NC(=O)C(C)C)s1	ClpP mod 32µM
O=C1/C(=C/c2cccs2)N=C(c2cccs2)N1Nc1ccccc1	GLP-1R inv ag 10µM
O=S(=O)(NCC(c1ccco1)N1CCCCC1)c1cccc(C(F)(F)F)c1 (centres undefined)	GLP-1R inv ag 11µM
CCCCc1c(C)[nH]n(-c2nc(C)c(C(=O)Nc3cccc(OC)c3)s2)c1=O	LDHA inh -36.4 (no result: HEK293 tox, GLP-1R agonist, GLP-1R inv ag, p53 reactivation, ClpP mod)
CCCCOc1ccc(C(=O)Nc2ccc(S(=O)(=O)Nc3cc(C)on3)cc2)cc1OC	none
O=C(NCc1ccccc1)N1CCn2c(nc3ccccc32)C1	ClpP mod 32µM
CC1(C)Oc2ccc3ccc(=O)oc3c2-c2cn[nH]c21	none
CCCC1C2CN(C(C)C)CC=C2C(C#N)=C(N)C1(C#N)C#N (centres undefined)	ClpP mod 28µM
CCCCCn1c(=O)[nH]c2cc(C(=O)NCc3ccccc3)ccc2c1=O	none (no result: p53 reactivation)
NC(=O)C1CCN(C(=O)CN(c2ccc3c(c2)OCCO3)S(=O)(=O)c2ccccc2)CC1	none
CCC(C)c1ccccc1NC(=O)COC(=O)c1ccc2c(c1)S(=O)(=O)c1ccccc1C2=O (centres undefined)	ClpP mod 22.4µM
O=C(/C=C\c1ccc2c(c1)OCO2)NC1CC(=O)N(c2ccccc2)C1 (centres undefined)	none (no result: GLP-1R agonist, p53 reactivation)
CCCCOC(=O)/C(=C/C=C/c1ccccc1)NC(=O)c1ccccc1	none (no result: ClpP mod)
S=C(NCc1ccccc1)NCc1ccc(Cl)cc1	HEK293 tox inconclusive, GLP-1R inv ag inconclusive
CC(C)CCOc1ccc(C(=O)NCC(c2ccco2)N(C)C)cc1 (centres undefined)	GLP-1R inv ag 7.94µM (no result: ClpP mod)
Cc1ccc(S(=O)(=O)N(C)C)cc1NC(=O)CSc1nc2ccccc2[nH]1	HEK293 tox inconclusive
O=C(NCc1ccc(Cl)cc1)c1cc2ccccc2oc1=O	p53 reactivation inconclusive, ClpP mod 20µM
C=CCc1ccccc1OCC(O)CN1CCN(c2ccccc2F)CC1 (centres undefined)	GLP-1R inv ag 10µM, p53 reactivation inconclusive
CCOc1ccc2c(c1)N(C(=O)CN1C(=O)CCC1=O)C(C)(C)C=C2C	ClpP mod 31.6µM
O=C(NCc1ccccc1)Nc1cccn(Cc2ccccc2F)c1=O	GLP-1R inv ag inconclusive, ClpP mod 20µM
CCCCCn1nc(C(=O)NCc2cccs2)c2ccccc2c1=O	none (no result: HEK293 tox, GLP-1R agonist, GLP-1R inv ag, p53 reactivation, ClpP mod)
COc1ccccc1Nc1c2c(nc3ccc(NC(=O)/C=C/c4cccc(OC)c4OC)cc13)CCCC2	HEK293 tox inconclusive, GLP-1R inv ag inconclusive (no result: GLP-1R agonist, p53 reactivation)
COc1ccc(CNc2nc(-c3ccc(OC)cc3)cc(C(F)(F)F)n2)cc1	GLP-1R inv ag 6.31µM (no result: p53 reactivation)
COc1cc2c(cc1C(F)(F)F)N(C(=O)Nc1cc(F)cc(-c3cccnc3)c1)CC2	none (no result: HEK293 tox, GLP-1R agonist, GLP-1R inv ag, p53 reactivation)
C/C(=N\NC(=O)c1csc(C)c1C)c1ccco1	p53 reactivation 7.9µM
C[C@H](CO)N1C[C@H](C)[C@@H](CN(C)C(=O)Nc2ccccc2)Oc2ccc(NC(=O)CCC(F)(F)F)cc2C1=O	none
COc1cc(F)ccc1-c1cc(C(=O)NCc2cccc(Cl)c2)[nH]n1	GLP-1R inv ag inconclusive (no result: p53 reactivation)
N#CC1=C(C=Nc2ccccc2O)CCC1	none
COc1cc(CN2CCC(CO)(Cc3cccc(C(F)(F)F)c3)CC2)ccc1F	HEK293 tox inconclusive, GLP-1R inv ag 3.2µM
Cc1nonc1N1CCN(Cc2cn[nH]c2-c2ccc(F)cc2F)CC1	none (no result: ClpP mod)
N#Cc1c2n(c3c(=O)[nH]cnc13)CCCC2	none
CSc1ccc(CCNC(=O)c2cc3cc(S(=O)(=O)N4CCCCC4)ccc3n2C)cc1	GLP-1R inv ag inconclusive, ClpP mod 22.4µM (no result: GLP-1R agonist, p53 reactivation)
COc1ccc(N2CCN(C(CNC(=O)C(=O)NCCC3=CCCCC3)c3ccco3)CC2)cc1 (centres undefined)	HEK293 tox inconclusive, GLP-1R inv ag 10µM
COc1ccc(CN2CCc3c([nH]c4ccccc34)C2)c(OC)c1C	HEK293 tox inconclusive, GLP-1R inv ag inconclusive, ClpP mod 28µM (no result: p53 reactivation)
O=C(NC1CCCC1)c1cccc(Oc2ccccc2)c1	GLP-1R inv ag 10µM (no result: ClpP mod)
Fc1cccc(Cn2cc(C(=S)N3CCCCC3)c3ccccc32)c1	GLP-1R inv ag 7.9µM
CCN(CC1COc2ccccc2O1)C(=S)NCCCN(C)C (centres undefined)	GLP-1R inv ag 7.1µM
COc1ccc(-c2cc(C(=O)Oc3ccc(C)cc3)c3ccccc3n2)cc1	none (no result: GLP-1R agonist, p53 reactivation)
CCOC(=O)N1CCC(N(CCN(C)C)C(=S)Nc2cccc(C)c2)CC1	none
O=C(C1CCN(CCCc2ccccc2)CC1)N(CCc1ccccc1)Cc1ccccc1	HEK293 tox inconclusive, GLP-1R inv ag 10µM
O=C(NCc1ccc(Cl)cc1)c1cc2cccc3c2n1CCS3	GLP-1R inv ag inconclusive, ClpP mod 22µM (no result: GLP-1R agonist, p53 reactivation)
Fc1ccc(-n2ncc3c(NC4CCCCC4)ncnc32)cc1	none (no result: HEK293 tox, GLP-1R agonist, GLP-1R inv ag, p53 reactivation, ClpP mod)
O=C(C1CCN(Cc2cc(Cl)ccc2O)CC1)N1CCN(Cc2ccccc2)CC1	GLP-1R inv ag 7.1µM
CCCCCc1nc(N)c(C#N)c(-c2ccco2)c1CCCC	GLP-1R inv ag inconclusive, ClpP mod 25µM

Bioassay records from PubChem.
